Measurements from the supplement of paper PMC6555819.

Tests used:
Assay in all cases: PBM binding z-score (relative to random genomic background probes); higher = stronger binding; sequences stand for … in GC…GCGATTGACAGCGTAGAATGAAGG
[1] = test system: FXR:RXRa (NR concentration 270 nM, RXRa partner concentration 90 nM)
How it was run: (§1)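 Custom Agilent 4×180K protein-binding microarrays carried double-stranded probes, each with a 34-nt variable region. These regions held direct-repeat seeds, single-nucleotide variants, half-site ablations and random human genomic background sequences. Ligand-free nuclear receptor dimers were incubated on the arrays for 1 h, antibodies against each partner (one per run) detected binding, and scanned fluorescence was regression-normalized. Binding z-scores take the random background probes as reference.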

[2] = test system: LXRa:RXRa (NR concentration 270 nM, RXRa partner concentration 90 nM)
How it was run: as §1

[3] = test system: LXRa homodimer (NR concentration 270 nM)
How it was run: as §1

[4] = test system: LXRb:RXRa (NR concentration 270 nM, RXRa partner concentration 90 nM)
How it was run: as §1

[5] = test system: LXRb homodimer (NR concentration 270 nM)
How it was run: as §1

[6] = test system: PPARa:RXRa (NR concentration 270 nM, RXRa partner concentration 90 nM)
How it was run: as §1

[7] = test system: PPARg:RXRa (NR concentration 180 nM, RXRa partner concentration 90 nM)
How it was run: as §1

[8] = test system: PPARg:RXRa 270nM:90nM, anti-RXR (NR concentration 270 nM, RXRa partner concentration 90 nM)
How it was run: as §1

[9] = test system: PPARg:RXRa 30nM:10nM, anti-RXR (NR concentration 30 nM, RXRa partner concentration 10 nM)
How it was run: as §1

[10] = test system: PPARg:RXRa 90nM:30nM, anti-RXR (NR concentration 90 nM, RXRa partner concentration 30 nM)
How it was run: as §1

[11] = test system: PPARg:RXRa DBDmut IVT, anti-RXR (DBD mutation: RXRa K156A/R161A, NR concentration 270 nM, RXRa partner concentration 90 nM)
How it was run: as §1

[12] = test system: PPARg:RXRa IVT, anti-PPARg (NR concentration 270 nM, RXRa partner concentration 90 nM)
How it was run: as §1

[13] = test system: PPARg DBDmut:RXRa IVT, anti-PPARg (DBD mutation: PPARg1 K132A/R137A, NR concentration 270 nM, RXRa partner concentration 90 nM)
How it was run: as §1

[14] = test system: PPARg DBDmut IVT, anti-PPARg (DBD mutation: PPARg1 K132A/R137A, NR concentration 270 nM)
How it was run: as §1

[15] = test system: PPARg homodimer (NR concentration 180 nM)
How it was run: as §1

[16] = test system: PXR:RXRa (NR concentration 270 nM, RXRa partner concentration 90 nM)
How it was run: as §1

[17] = test system: PXR homodimer (NR concentration 270 nM)
How it was run: as §1

[18] = test system: RARa:RXR (NR concentration 270 nM, RXRa partner concentration 90 nM)
How it was run: as §1

[19] = test system: RARa homodimer (NR concentration 270 nM)
How it was run: as §1

[20] = test system: RARb:RXRa (NR concentration 270 nM, RXRa partner concentration 90 nM)
How it was run: as §1

Sequence	PBM binding z-score [1]	PBM binding z-score [2]	PBM binding z-score [3]	PBM binding z-score [4]	PBM binding z-score [5]	PBM binding z-score [6]	PBM binding z-score [7]	PBM binding z-score [8]	PBM binding z-score [9]	PBM binding z-score [10]	PBM binding z-score [11]	PBM binding z-score [12]	PBM binding z-score [13]	PBM binding z-score [14]	PBM binding z-score [15]	PBM binding z-score [16]	PBM binding z-score [17]	PBM binding z-score [18]	PBM binding z-score [19]	PBM binding z-score [20]
TGAGACAGGTGAAGGTAACTCAGGTACGCAGTCG	-0.213	1.11	-0.351	0.233	-0.678	0.549	0.639	0.251	0.211	-0.17	-0.0775	0.991	0.178	-0.801	0.0963	-0.189	-0.538	0.124	-0.0291	0.697
TCGAGTAGGTTAGGGGCACTCAGAATGGCGTCGA	0.134	-0.0493	-0.34	0.556	-0.72	0.994	0.844	1.91	0.959	1.64	1.87	1.32	-0.303	-1.43	0.271	0.155	-0.021	0.491	-0.62	0.927
TGAATGAGGTTATAATATCAGGGAACGTTGCAAA	1.4	1.31	0.0955	1.38	0.0343	2.68	1.29	1.62	0.724	1.25	0.771	1.75	1.25	0.939	0.756	1.08	0.111	1.59	0.0682	1.08
TGTAAAAGTTCAAAGGTAACGTAAGTATCCACAC	6.54	6.21	4.26	4.37	1.88	5.54	6.22	6.14	3.76	5.5	0.163	2.72	1.6	1.19	2.18	5.02	2.34	5.42	1.74	4.85
GGTAGTTGGTCAGTAAAAGGTCACACACCGGTCG	3.14	4.29	4.91	4.07	1.47	4.34	2.7	4.44	2.46	3.81	0.823	3.16	0.932	0.24	4.48	4.95	1.37	5.68	3	4.28
CAAACTAGTTCACAGAGGTCAAAGTCCGTGCGTA	5.85	6.23	7.12	5.68	2.36	5.3	3.87	5.02	2.33	4.18	2.43	3.25	0.945	0.72	4.3	7.16	14.3	7.22	2.73	4.46
ACAATTAGTTGACTTAGGGCAACCGATACGACGC	0.279	0.33	0.565	0.0599	0.612	0.00256	1.03	0.396	0.353	0.139	0.0819	0.506	0.981	1.45	0.921	-0.00518	0.761	0.318	0.646	0.888
CCTACTGGGCCAAGGTCATTAATCAGTCAAAGCA	2.47	2.57	1.18	2.82	-0.0551	3.71	3.45	4.19	1.47	3.23	3.47	4.44	0.31	0.133	2.15	3.16	1.21	3.39	0.145	3.29
TAGCCTAGGGCATTGGGCCAGTATAGTACGCATC	-0.339	-0.336	-0.318	-0.673	-0.892	-0.0901	0.887	0.225	-0.369	-0.368	0.771	1.87	-0.149	-0.898	-1.01	-0.62	-0.779	-0.444	-1.17	1.08
CCTAGTTGGTGAGGAGGTCACACACCGGATATGA	2.72	3.07	1.61	3.19	0.489	3.86	2.06	3.07	1.4	2.31	0.486	2.56	0.735	0.147	3.46	3.86	1.61	4.11	1.97	3.1
CCTCGGAGGACAGAATGTCAGAGCTGTCCGCTTT	-0.31	-0.467	-0.713	-1.01	-0.428	-0.27	-0.416	-0.901	-0.655	-1.09	-0.17	-1.04	-1.38	-1.68	0.0941	-0.762	-0.458	-0.687	-0.242	0.241
AATACAGGGTCATCGTAGGCCAGACTACGCACAG	7.17	6.52	2.16	5.02	1.46	6.05	6.77	6.04	2.96	4.83	2.63	4.16	1.31	1.03	2.16	4.73	0.736	4.7	0.914	4.5
CGTCCAAGGTCAGCAGGTCCGTGAAAGCGACGTG	4.81	3.09	-0.42	2.19	-0.0479	4.13	2.24	3.15	0.0631	1.82	2.55	2.38	-0.178	-1.09	1.99	2.47	0.631	3.08	0.18	4.86
CCTTACGCGTCACTCCAGGTTATAGCATCGGAGT	1.11	4.05	1.55	1.36	0.803	0.54	0.559	-0.0823	-0.223	-0.192	0.0955	0.368	0.286	1	1.16	0.484	0.825	0.345	0.837	0.333
